Reference: ChEMBL document CHEMBL3988442, “University of Dundee, Small-Polar-MMV Screening Library” (2021)
About 13,000 (27%) of roughly 48,000 compounds showed an effect of 50% or more. This is one part of the list.

Tested on: Wolbachia pipientis
Assay: Anti-Wolbachia Cell-Based Screen
Format: functional
Design: scale not given: in the data most compounds retested in dose-response had high values
Details: 5 µM

SMILES | Percent Effect [%]
COc1ccc(C2SC(C)=Nc3c2c(=O)[nH]n3C2CCCCC2)cc1O (stereo not drawn) | 9.619
Cc1ccc(-c2nc(CNCCn3cccn3)cs2)o1 | -0.9463
COc1cc(C(C)=O)ccc1SCC(=O)Nc1cccc(C)n1 | 6.413
Cc1cccc(-c2nccn2-c2cccc(CC(=O)O)c2)n1 | -5.138
Cc1cccc(CS(=O)(=O)CC(=O)NCCCOC(C)C)c1 | -2.072
CCC(NC(=O)Cn1ccc(=O)n(C)c1=O)c1ccccc1OC (stereo not drawn) | 2.411
Cc1cc(CC(=O)NC2CCCN(c3ccccc3F)C2=O)n[nH]1 (stereo not drawn) | 95.19
Cc1cc(C)c(C(=O)N[C@H](C(N)=O)c2ccccc2)c(=O)[nH]1 | 4.18
CC(=O)NCc1noc2c1CN(Cc1ccsc1)CC2 | -0.8794
O=C(c1ccc(Cl)cc1)N1CCn2c(nn(-c3cccc(Cl)c3)c2=O)C1 | 114.6
Cc1cc(C)n(CC(C)CNC(=O)N(C)Cc2cc(C)on2)n1 (stereo not drawn) | 9.156
Cc1ncc(-c2ccnc(NCCc3ccc(F)cc3)n2)c(=O)[nH]1 | 69.11
CS(=O)(=O)CCC(=O)N(CCc1cccc(F)c1)C1CC1 | 102.1
CCc1nnsc1C(=O)N1CCOC(c2nc(C)n[nH]2)C1 (stereo not drawn) | 12.72
O=S(=O)(c1cccnc1)N1C[C@@H]2CC[C@H](C1)N(Cc1ccccc1)C2 | -31.29
Cn1cc(NC(=O)NC2CCCN(c3ccccc3Cl)C2=O)cn1 (stereo not drawn) | -13.39
CC(C)(C)C(=O)N1CCC(n2cc(C3(O)CCCC3)nn2)CC1 | -19.86
CC(Cn1cccn1)NC(=O)N(C)Cc1ccc(Cl)s1 (stereo not drawn) | -9.644
CCN1CCN(S(=O)(=O)N2CCCCCC2)[C@H]2CS(=O)(=O)C[C@H]21 | 2.124
Cc1cc(F)ccc1N1CCCC(NC(=O)CCc2ccncc2)C1 (stereo not drawn) | 111.2
COc1ccc(OC)c(-n2cnnc2COC(C)C)c1 | -1.207
CCN1C(=O)[C@]2(CC[C@@H]3CN(C(=O)NCC(C)C)C[C@@H]32)N=C1C | 1.741
O=C(O)C(F)(F)F.O=C(c1ccc(F)cc1)N1CCC2(CC1)CC(N1CCOCC1)C2 | 98.46
COc1cc(NC(=O)c2nc3ccccc3n(C)c2=O)cc(OC)c1 | 112.5
Cc1ccc(NCCNC(=O)C2Cc3cc(C)c(C)cc3O2)nn1 (stereo not drawn) | -19.52

SMILES | Percent Effect [%]
CC(CNCc1ccncc1)Oc1ccccn1.Cl (stereo not drawn) | 14.12
CCc1cnc(NCc2nc(COC)no2)nc1 | 3.706
Cc1ccc2c(C)c(C(=O)NCc3csc(N)n3)oc2c1 | 24.68
COCCNC(=O)Nc1ccn(-c2cccc(C(F)(F)F)c2)n1 | 3.521
Cc1cc(C)n(NC(=O)c2ccccc2C)c(=O)c1 | 92.68
CC(C)C(c1cccnc1)N(C)C(=O)Cc1c(F)cccc1F (stereo not drawn) | 1.062
Cc1cnc(N2C[C@@H]3[C@@H](C2)OCC(=O)N3CCN(C)C)nc1.O=C(O)C(F)(F)F | -6.584
CC1CCC(NS(=O)(=O)CC(=O)NC(C2CC2)C2CC2)CC1 (stereo not drawn) | 99.55
CCC(C)NS(=O)(=O)Cc1cccc(NC(=O)C(C)C)c1 (stereo not drawn) | -6.422
O=C(C1CCC1)N1CCC2(CCCN2CC2CC2)CC1.O=C(O)C(F)(F)F | 90.77
CC(C)c1nccn1C(C)C(=O)NC1CCN(S(C)(=O)=O)CC1 (stereo not drawn) | -4.449
c1ccc(-c2nccc(CNCC3CCCN3c3cccnn3)n2)cc1 (stereo not drawn) | 1.65
Cc1cnn(-c2cccc(N3CCN(c4cc(C)nc(C)n4)CC3)n2)c1 | 4.719
Cn1cc(CNc2ncnc3c2CCN(Cc2ccsc2)CC3)cn1 | 1.057
O=C(CCn1cccn1)N1CCN(CC(F)F)CC1 | 6.604
Cc1noc(CNc2cc3c(cc2Cl)OCCCO3)n1 | 2.534
CN(Cc1nc(Cc2cccc(F)c2)no1)C1CCOCC1 | 108
CC(=O)N1CC(=O)N(c2cnn(C)c2)CC12CCN(Cc1cccs1)C2.O=C(O)C(F)(F)F (stereo not drawn) | 106.8
CCOc1ccc(C(=O)CCC(=O)NCc2cncn2CC)cc1C | -8.028
N#Cc1cnc2ccccc2c1N1CCC(C(=O)O)CC1 | 149.3
CC(C)c1ccc(-n2ncc(C(=O)N(C)C3CCN(C)CC3)c2N)cc1 | 117
CC1(C)CN(Cc2ccncc2)CCS1(=O)=O | 93.26
CC(C)c1n[nH]c(C2CN(C(=O)c3csnn3)CCO2)n1 (stereo not drawn) | 4.906
c1ncn(CC2CCCN2Cc2cn3ccsc3n2)n1 (stereo not drawn) | -12.38
CC(C)c1nnc2n1CC(CNc1cnc3ccccc3n1)CC2 (stereo not drawn) | -3.73

SMILES | Percent Effect [%]
Cc1nnc(CN2CCCC2c2ccc(Cl)c(Cl)c2)o1 (stereo not drawn) | -0.8555
CC(C(=O)N1CCn2cncc2C1)N1C[C@@H](C)O[C@@H](C)C1 (stereo partly drawn) | 4.778
CC(NC(=O)CNCCn1cccn1)c1ccc2c(c1)OCCO2 (stereo not drawn) | -2.168
CCCn1ncc(C(=O)N(CCOC)Cc2c(C)nn(CC)c2C)c1C | -10.36
CN(C)c1ccc(CC(=O)N[C@@H]2CCNC[C@H]2O)cc1 | -6.485
Cc1csc(NC(=O)C2(C)CCCO2)n1 (stereo not drawn) | -5.614
CCNC(=O)C(C)Oc1ccc(N(C)S(C)(=O)=O)cc1 (stereo not drawn) | 35.45
Cc1ccc(S(C)(=O)=O)cc1C(=O)N1CCCC(n2cncn2)C1 (stereo not drawn) | 123.8
Cc1cc(C(=O)N[C@H](C)c2onc(C)c2C(=O)O)c(C)o1.Cl | -8.572
O=C(C[C@@H]1COC[C@H]2CN(CC3CC3)C[C@@H]12)N1CCCCO1.O=C(O)C(F)(F)F | -10.75
CC(NC(=O)Cn1ccc(=O)n(C)c1=O)c1cc(F)ccc1F (stereo not drawn) | 123.1
COCC1CCN(c2nc(C(C)(C)C)nc3c2cnn3C)C1 (stereo not drawn) | -4.471
CNc1nc(CN2C[C@@H](NC(C)=O)[C@H](c3ccc(C)o3)C2)cs1 | 0.1699
Cc1ccc(NC(=O)N2CCC3(CCC(C(=O)N(C)C)O3)CC2)cc1 (stereo not drawn) | 103.6
Cc1cc(N2CCCN(c3nc(C)nc(C)c3C)CC2)ccn1 | 23.81
Cc1noc(CN2CCN(C(=O)c3ccccn3)CC2)n1 | -3.094
CNc1ccnc(N2CCC(c3nnc(CN4CCCC4)n3C)CC2)n1 | 5.752
Cc1cncc(C(=O)N2C[C@@H](C(=O)O)[C@H](C(C)C)C2)c1 | 102.6
O=C(NCCC1=CCCCC1)c1n[nH]c2c1CCCC2 | 109.4
Cc1nc2n(n1)CCN(S(=O)(=O)c1ccc(Cl)cc1)C2 | -10.09
O=C(O)C(F)(F)F.O=C([C@H]1C[C@@H]2CCN(C3CCOCC3)C[C@@H]2O1)N1CCOCC1 | -5.423
Cc1nn(C)c(C)c1CN(C)C(C(=O)O)c1ccc(F)cc1F (stereo not drawn) | 99.54
CCS(=O)(=O)N1CCOC2(CCCN(c3ncc(F)cn3)C2)C1 (stereo not drawn) | -5.745
Cc1cc(C)n(-c2cncc(N3CCN(C(=O)C(C)(C)C)CC3)n2)n1 | 6.121
Cn1ccnc1-c1ccc(NCC2COc3ccccc3O2)nn1 (stereo not drawn) | -1.636

SMILES | Percent Effect [%]
O=C(NC1CCS(=O)(=O)c2ccccc21)c1cccs1 (stereo not drawn) | 3.993
Cn1cnnc1C1CCCN(C(=O)NCc2cc[nH]n2)C1 (stereo not drawn) | -3.292
CN1CC2(CCN(C(=O)Cn3ncc4ccccc4c3=O)CC2)OC1=O | 95.4
O=C(CCN1CCOC(CNc2cccnn2)C1)NC1CCCCC1 (stereo not drawn) | 89.48
CC(C)(C)OC(=O)N1CCN(c2cccnc2)CC1C(=O)O (stereo not drawn) | 114.7
O=C1CC(C(=O)Nc2nnc(-c3ccoc3)[nH]2)c2ccccc2N1 (stereo not drawn) | -8.464
O=C(O)c1cc(-c2cccnc2)cc(S(=O)(=O)NCc2ccccn2)c1 | -2.76
Cc1ccc(NS(=O)(=O)c2cnn(Cc3ccccc3)c2)c(C(=O)O)c1 | 100.3
Cc1ccc(C)c(Oc2ccc(CNC(=O)C3CCC(=O)N3)cn2)c1 (stereo not drawn) | -2.356
CCN(Cc1c(C)nn(C)c1C)C(=O)C1COc2ccccc2C1 (stereo not drawn) | -5.134
CCN1CCOCC12CCN(C(=O)C1CCC1)CC2.O=C(O)C(F)(F)F | 107.9
Nc1nc2c(c(=O)[nH]1)CCN(C(=O)c1cccc3nccnc13)C2 | 6.132
COc1ccc(-c2noc(-c3ccc(N4CCC[C@H]4CO)nc3)n2)cc1 | -7.045
CCN1CCN(C(=O)c2csnn2)c2ccccc21 | 3.89
Cc1cc(N2CCCN(Cc3ccc(C)o3)CC2)ccn1 | -3.581
CC(C)(CNC(=O)C1(c2ccccc2)CCOCC1)C(=O)O | 1.32
COCCOC[C@]1(CNC(=O)c2ccc(OC)cc2)C[C@@H](O)[C@@H](O)C1 | -0.4241
COc1cc(N2C[C@@H]3COC[C@@H](Cc4nc(C)no4)[C@@H]3C2)ncn1 | 118.7
Cc1nc(-c2ccc(S(=O)(=O)N3CCSCC3)cc2)co1 | -2.351
O=C(c1cscn1)N1CCCC12CCCN(S(=O)(=O)c1ccccc1)C2 (stereo not drawn) | -2.919
Cn1ncnc1CNc1ccc2c(c1)N(C(=O)OC(C)(C)C)CCC2 | 21.04
COc1nccnc1N1CCC2(CC1)[C@H](O)C[C@@H]2OCCN(C)C | -0.5657
Cc1cccnc1NC(=O)C1CCCN1Cc1ccccc1 (stereo not drawn) | 28.43
